MITF TRPM1 HTS: activators of MITF-driven TRPM1 promoter reporter, primary screen, cell-based, SK-MEL-5, luciferase, single point. activation, % at 12.5 µM. SK-MEL-5 TRPM1-promoter luciferase, 24 h; % of positive control, neutral wells = 0. 300,000 compounds, 0.75% hits;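 active = mean activation of at least 80% with every replicate also reaching 80%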;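 note: 0% = neutral control wells and 100% = parthenolide positive control wells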
LGR2 inh: inhibitors of bursicon-induced LGR2 CRE-luciferase signal, primary screen, cell-based, HEK293, CRE-luciferase reporter, bursicon stimulation. inhibition, % at 9.99 µM. bursicon-stimulated, 4 h. 380,000 compounds, 0.35% hits;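 active = drop in luminescence signal, shown as inhibition above about 50% in the replicate tests, limit read from the data, passing the limit was not always enough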;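 note: agonist challenge used bursicon conditioned medium at about half maximal strength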
TWEAK-Fn14 inh: inhibitors of TWEAK-Fn14 signaling, primary screen, luciferase reporter cells, uHTS. 360,000 compounds, 2% hits. inhibition, % at 10 µM. TWEAK-stimulated Fn14 reporter cells, luciferase luminescence, 8 h. AID 1159606, 2016; in the data active = inhibition above about 50%
MITF TRPM1 inh: inhibitors of MITF-dependent TRPM1 promoter reporter, primary screen, cell-based, SK-MEL-5, single point, luciferase | SK-MEL-5 TRPM1 promoter luciferase, 24 h | inhibition, % at 12.5 µM | 330,000 compounds, 0.83% hits | AID 488899, 2010;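 active = mean inhibition across replicates of 60% or more, whatever share of single replicates reaches that level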
TROY NFkB inh: inhibitors of TROY-driven NF-kB signaling, primary screen, Q293 LMP1-TROYcd cells, NF-kB luciferase, uHTS; Q293 LMP1-TROYcd NF-kB luciferase reporter, 4 h; inhibition, % at 10 µM; 360,000 compounds, 0.98% hits; AID 1347056, 2019;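 active = compounds whose plate-normalised and pattern-corrected inhibition of the luciferase reporter signal at the single screening dose is 50% or more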
LMP1 NFkB inh: EBV LMP1-driven NF-kappaB luciferase reporter inhibitors, primary screen, cell-based, luminescence, single point | LMP1-induced NF-kappaB luciferase reporter cells | inhibition, % at 12.5 µM | 350,000 compounds, 0.69% hits | AID 504558, 2011; in the data active = inhibition above about 41%;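 note: 0% = neutral control wells and 100% = reference inhibitor control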
* hit, by the source's call; ? = inconclusive; / = not tested or not shown; ! = not active in a repeat. A selection: hits, their analogues and other compounds. The true share with any hit is near 3%.

SMILES	MITF TRPM1 HTS	LGR2 inh	TWEAK-Fn14 inh	MITF TRPM1 inh	TROY NFkB inh	LMP1 NFkB inh
c1ccc(CCc2nn3c(-c4ccncc4)nnc3s2)cc1	22.0	/	73.9*	-18.9	28.7	28.6
Cn1c(-c2ccc(F)cc2)cnc1SCC(=O)N1CCCCC1	/	/	60.1*	-14.6	17.1	8.7
Nc1c(C(=O)NCc2ccco2)c2nc3ccccc3nc2n1CCc1ccccc1	-20.0	15.9	71.7*	16.8	66.4*	2.4
C[C@H](O)C#Cc1ccc2c(c1)O[C@@H](CN(C)C(=O)CN(C)C)[C@@H](C)CN([C@H](C)CO)S2(=O)=O	/	-28.0	/	/	/	/
CC(C)NC(=O)Nc1ccc2c(c1)C(=O)N([C@@H](C)CO)C[C@H](C)[C@@H](CN(C)C(=O)Nc1ccc3c(c1)OCO3)OCCCC[C@H](C)O2	/	-6.2	/	/	/	/
Cc1ccc(C2=NN(C(=O)CCl)C(c3ccco3)C2)o1 (stereo unspecified)	-57.8	-1.4	55.0*	58.9	-1.6	20.7
CCN1/C(=C\C(=S)Nc2ccccc2)Sc2ccccc21	12.0	/	18.3	-11.9	10.9	-15.4
C=CCN=C1NC(CCc2ccccc2)C(C(=O)OC)=C(C)N1Cc1ccccc1C(F)(F)F (stereo unspecified)	/	13.6	/	/	/	/
CC1CCCC(C)N1C(=O)c1cc(-c2ccc3c(c2)OCO3)on1 (stereo unspecified)	94.8*	-82.7	0.3	-92.8	-36.4	-57.7
O=C(O)c1cccc(N/N=C/c2cc(Br)cc(Br)c2O)c1	20.6	-89.5	-51.6	-14.8	-14.3	-12.3
C[C@H]1CN([C@@H](C)CO)C(=O)Cc2cc(NS(C)(=O)=O)ccc2O[C@H]1CN(C)S(=O)(=O)c1ccc(F)cc1	/	-18.5	/	/	/	/
Nc1nc2ccccc2cc1C(=O)NCCCCc1ccccc1	/	/	53.3*	/	13.9	/
O=C(Nc1ccc2ccccc2c1)c1ccccc1F	10.8	51.9*	36.2	-7.7	-17.2	-50.9
COc1ccc(CC(=O)Nc2nc(-c3cc(OC)ccc3OC)cs2)cc1	8.9	-4.0	64.8*	-12.9	19.8	-2.1
NC(=O)C1CCN(c2ccc3c(c2)S(=O)(=O)c2ccccc2C3=O)CC1	30.7	-32.8	49.0	-28.2	63.5*	-4.5
CN(C)C(=O)c1cccc(-c2ccc([C@H]3[C@H](CO)N4C(=O)CN(C(=O)CC5CC5)C[C@@H]34)cc2)c1	/	4.3	/	/	/	/
Cc1nn(-c2ccccn2)c2c1C(c1ccccc1Cl)C1=C(N2)c2ccccc2C1=O (stereo unspecified)	-25.2	-2.8	50.1*	24.4	16.1	9.6
COc1cc(C(=O)N2CCC(N3CCN(C)CC3)CC2)ccc1Nc1ncc2c(n1)N(C)c1ccccc1C(=O)N2C	/	-24.1	/	/	/	/
CCc1ccc(C(=O)Nc2nc3ccccc3[nH]2)cc1	-58.3	92.2*	97.9*	?	80.3*	68.6*
O=C(Nc1sc2c(c1C(=O)O)CCCCC2)c1ccccc1	60.4	-26.7	64.4*	-56.2	36.7	2.7
Cn1c2c(c(=O)n(C)c1=O)C(C(F)(F)F)(C(F)(F)F)N=C(c1ccc(Cl)cc1)N2	-71.0	/	62.1*	71.9*	57.1*	7.5
CCOc1ccc(CNc2ccc3c(c2)ncn3C(C)(C)C)cc1	18.6	-24.0	-7.4	-11.4	-41.1	-1.8
Cc1ccc(-n2ncc3c(NCCCN4CCOCC4)ncnc32)c(C)c1	-0.5	5.9	-20.9	-0.8	7.9	11.6
O=C(Nc1nc2ccc(F)cc2s1)c1ccccn1	/	90.2*	/	/	/	/
Cn1cccc1-c1nc2ccc(NC(=O)c3ccco3)cc2[nH]1	46.6	/	-5.3	-41.3	5.4	-6.8
SMILES	MITF TRPM1 HTS	LGR2 inh	TWEAK-Fn14 inh	MITF TRPM1 inh	TROY NFkB inh	LMP1 NFkB inh
O=C(N/N=C/c1sc(N2CCOCC2)nc1-c1ccccc1)c1cccc(S(=O)(=O)N2CCCC2)c1	-52.3	/	51.0*	52.3	9.9	11.3
CC(=O)N1CCOc2ccc(S(=O)(=O)Nc3ccc(Cl)cn3)cc21	-3.9	5.9	0.9	6.6	53.6*	4.3
COc1ccc(CN(C(=O)Cc2cccs2)C(C(=O)NC2CCCC2)c2ccncc2)cc1 (stereo unspecified)	-5.6	10.5	9.4	7.3	-11.9	-2.5
Nc1ccc(-c2cc(N)n(-c3ccccc3)n2)cc1	54.7	/	33.0	-50.5	39.4	-11.1
C[C@@H]1CCCCO[C@H](CN(C)C(=O)CCC(F)(F)F)[C@H](C)CN([C@@H](C)CO)C(=O)c2cc(NC(=O)c3ccccc3)ccc2O1	/	-7.9	/	/	/	/
CCC(=O)Nc1cccc(C(=O)/C=C/c2cc(Br)ccc2OC)c1	-90.9	/	94.4*	91.0*	6.2	66.8*
Cc1ccc(S(=O)(=O)N(C)C[C@@H]2Oc3ccc(NC(=O)Nc4ccc5c(c4)OCO5)cc3C(=O)N([C@H](C)CO)C[C@@H]2C)cc1	/	13.3	/	/	/	/
O=C(C1CCC1)N1CC2(C1)[C@H](c1ccccc1)[C@@H](CO)N2C(=O)CC1CC1	/	5.8	/	/	/	/
COc1c(C)cccc1C(=O)NC(=S)Nc1ccccc1N1CCCC1	14.6	-41.0	56.5*	-13.9	67.6*	-3.2
Cc1ccc(C=Nc2ccc(N(C)C)cc2)o1	0.7	-41.7	61.8*	-3.8	5.0	-9.9
COc1ccc(-c2cc3c(=O)n(CC(=O)NCCCN4CCC(N5CCCCC5)CC4)ncn3n2)cc1	41.4	0.3	-1.2	-36.6	-37.8	2.6
O=C(C[C@H]1C[C@H]2c3cc(NC(=O)Nc4ccc(F)cc4)ccc3O[C@H]2[C@H](CO)O1)NC1CCCC1	/	7.0	/	/	/	/
CO[C@H]1CN(C)C(=O)c2cc(NS(C)(=O)=O)ccc2OC[C@H](C)N(CC2CCCCC2)C[C@@H]1C	/	-12.3	/	/	/	/
Cc1c(CCOC(=O)C2C3CC4CC(C3)CC2C4)sc[n+]1CC(=O)c1ccc(Br)cc1 (stereo unspecified)	-30.8	11.4	-43.0	95.4*!	6.9	7.7
C[C@H](CO)N1C[C@H](C)[C@H](CN(C)C)Oc2cc(C#Cc3cccnc3)ccc2S1(=O)=O	/	-3.4	/	/	/	/
CCc1nc2ccc(C(=O)NCCCN3CCN(c4ccc(F)cc4)CC3)cc2nc1CC	-0.4	5.9	8.1	4.7	-13.7	-8.5
O=C(Nc1ccccc1N1CCOCC1)c1ccc([N+](=O)[O-])s1	-81.1	10.1	16.1	80.9*	-18.5	-1.7
COc1ccccc1NC(=O)c1ccc(-c2ccc(Br)cc2)o1	2.7	/	-31.6	-0.9	-39.0	-26.5
c1cnc2ccc(C(c3nnnn3C3CCCC3)N3CCN(c4nc5ccccc5s4)CC3)cc2c1 (stereo unspecified)	5.0	/	-23.1	-5.1	-6.0	10.3
CN(C)CCCN(C(=O)c1cc2cc([N+](=O)[O-])ccc2s1)c1nc2cc3c(cc2s1)OCCO3	-86.9	-19.6	-334.3	87.3*	63.8*	-81.3
COc1cc(/C=C/C(=O)NC(=O)c2ccccc2O)ccc1O	83.6*	-1.9	-2.5	-88.1	-37.5	10.0
Cc1ccc(C(c2c(NC(=O)c3ccco3)sc(C)c2C)N2CCOCC2)cc1 (stereo unspecified)	/	27.8	69.9*	/	37.8	-5.9
